# Assay results taken from article PMC7862700, “An all-to-all approach to the identification of sequence-specific readers for epigenetic DNA modifications on cytosine”.
# What was measured:
# Experiment in all cases: DAPPL (digital affinity profiling via proximity ligation, sequencing); 10 mM Tris-HCl pH 7.5, 50 mM NaCl, 1 mM DTT, 4% glycerol, room temperature, 30 min; GST-TFs on glutathione beads, 16-mer random dsDNA library, 0.1% formaldehyde crosslink after washing; high values mean tight binding
# FLI1 = target: T1, FLI1 (Homo sapiens, UniProt Q01543 1-452); conditions: protein: recombinant; tags: N-terminal GST; dsDNA, one strand shown
# T1 sequence: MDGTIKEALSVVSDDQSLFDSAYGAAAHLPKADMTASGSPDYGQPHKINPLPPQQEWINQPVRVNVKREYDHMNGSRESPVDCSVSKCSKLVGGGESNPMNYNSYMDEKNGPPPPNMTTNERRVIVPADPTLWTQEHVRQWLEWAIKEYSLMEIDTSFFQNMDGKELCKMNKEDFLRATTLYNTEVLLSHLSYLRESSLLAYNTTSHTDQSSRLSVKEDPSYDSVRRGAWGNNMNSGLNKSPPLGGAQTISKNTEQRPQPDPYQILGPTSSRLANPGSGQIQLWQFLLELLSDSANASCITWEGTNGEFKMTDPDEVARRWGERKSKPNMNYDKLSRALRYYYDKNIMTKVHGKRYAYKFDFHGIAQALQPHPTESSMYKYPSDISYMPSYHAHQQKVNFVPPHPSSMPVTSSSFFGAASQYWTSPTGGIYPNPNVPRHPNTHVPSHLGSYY
# In short: (§1)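 Pools of DNA-barcoded human transcription factors, expressed in yeast as GST fusions on glutathione beads and combined with a tag-only sample, were incubated with 200 nmole of a 16-mer random double-stranded DNA library. Incubation took 30 min at room temperature in Tris/NaCl/DTT/glycerol buffer and was followed by washing, 0.1% formaldehyde crosslinking, proximity ligation (BsaI/T4 ligase, 1 h, 37 °C), PCR amplification and sequencing on an Illumina NextSeq500. Binding signal is the ratio of a hexamer's read frequency for a factor to its frequency for the tag-only sample.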
# ELK1 = target: T2, ELK1 (Homo sapiens, UniProt P19419 1-428); conditions: protein: recombinant; tags: N-terminal GST; dsDNA, one strand shown
# T2 sequence: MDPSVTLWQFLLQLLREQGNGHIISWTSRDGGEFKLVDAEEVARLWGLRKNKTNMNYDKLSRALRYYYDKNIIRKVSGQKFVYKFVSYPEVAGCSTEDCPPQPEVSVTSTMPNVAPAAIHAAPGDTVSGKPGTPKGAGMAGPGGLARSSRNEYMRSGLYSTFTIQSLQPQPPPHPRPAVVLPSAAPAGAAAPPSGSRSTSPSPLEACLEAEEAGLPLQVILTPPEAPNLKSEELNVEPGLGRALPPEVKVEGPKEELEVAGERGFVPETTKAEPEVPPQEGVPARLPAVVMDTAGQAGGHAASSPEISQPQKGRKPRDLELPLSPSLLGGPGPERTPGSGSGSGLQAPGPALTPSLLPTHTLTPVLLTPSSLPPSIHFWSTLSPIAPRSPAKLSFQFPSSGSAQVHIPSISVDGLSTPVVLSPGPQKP
# In short: as §1
# GABPA = target: T3, GABPA (Homo sapiens, UniProt Q06546 1-454); conditions: protein: recombinant; tags: N-terminal GST; dsDNA, one strand shown
# T3 sequence: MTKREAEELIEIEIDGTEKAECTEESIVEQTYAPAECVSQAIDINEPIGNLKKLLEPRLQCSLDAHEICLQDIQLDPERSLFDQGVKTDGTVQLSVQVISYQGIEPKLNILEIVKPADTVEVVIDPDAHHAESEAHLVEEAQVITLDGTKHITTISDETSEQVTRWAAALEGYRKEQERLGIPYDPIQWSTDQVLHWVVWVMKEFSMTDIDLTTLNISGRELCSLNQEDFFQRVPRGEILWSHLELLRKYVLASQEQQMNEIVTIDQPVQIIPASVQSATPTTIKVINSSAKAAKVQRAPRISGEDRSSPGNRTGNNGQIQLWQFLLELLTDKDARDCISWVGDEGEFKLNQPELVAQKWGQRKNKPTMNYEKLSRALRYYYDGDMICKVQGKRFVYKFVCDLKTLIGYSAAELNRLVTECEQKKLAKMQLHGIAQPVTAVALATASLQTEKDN
# In short: as §1
# ERG = target: T4, ERG (Homo sapiens, UniProt P11308 1-479); conditions: protein: recombinant; tags: N-terminal GST; dsDNA, one strand shown
# T4 sequence: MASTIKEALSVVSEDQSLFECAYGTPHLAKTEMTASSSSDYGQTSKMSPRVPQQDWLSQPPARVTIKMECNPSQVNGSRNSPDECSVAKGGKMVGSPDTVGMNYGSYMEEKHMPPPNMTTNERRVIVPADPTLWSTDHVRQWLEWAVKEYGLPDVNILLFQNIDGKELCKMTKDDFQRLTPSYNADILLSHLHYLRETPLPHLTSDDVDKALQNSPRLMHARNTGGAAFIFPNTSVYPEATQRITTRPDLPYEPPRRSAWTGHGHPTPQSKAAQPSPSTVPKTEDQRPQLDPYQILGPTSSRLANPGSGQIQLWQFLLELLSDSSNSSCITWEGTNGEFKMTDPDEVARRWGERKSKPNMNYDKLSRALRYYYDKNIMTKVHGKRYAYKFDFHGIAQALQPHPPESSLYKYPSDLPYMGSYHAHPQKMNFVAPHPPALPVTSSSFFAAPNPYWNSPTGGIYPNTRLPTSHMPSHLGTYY
# In short: as §1
# ELF1 = ELF1 (Homo sapiens, UniProt P32519 1-619); conditions: protein: recombinant; tags: N-terminal GST; dsDNA, one strand shown
# Sequence of ELF1 (P32519 whole entry): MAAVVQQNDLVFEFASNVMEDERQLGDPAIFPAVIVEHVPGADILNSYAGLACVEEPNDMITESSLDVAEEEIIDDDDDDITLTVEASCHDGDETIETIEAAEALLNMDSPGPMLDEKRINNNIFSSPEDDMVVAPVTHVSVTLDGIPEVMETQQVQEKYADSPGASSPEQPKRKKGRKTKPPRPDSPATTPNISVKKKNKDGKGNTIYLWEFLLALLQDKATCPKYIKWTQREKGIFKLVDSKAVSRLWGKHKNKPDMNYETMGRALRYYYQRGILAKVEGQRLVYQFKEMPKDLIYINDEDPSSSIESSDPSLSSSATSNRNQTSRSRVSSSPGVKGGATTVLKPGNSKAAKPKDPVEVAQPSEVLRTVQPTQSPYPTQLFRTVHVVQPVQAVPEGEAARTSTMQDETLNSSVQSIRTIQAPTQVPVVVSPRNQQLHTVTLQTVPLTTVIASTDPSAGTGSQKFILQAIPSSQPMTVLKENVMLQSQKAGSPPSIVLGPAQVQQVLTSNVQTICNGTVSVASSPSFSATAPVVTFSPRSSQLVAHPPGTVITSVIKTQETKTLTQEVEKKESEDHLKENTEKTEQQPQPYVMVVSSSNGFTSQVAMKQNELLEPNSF
# In short: as §1
# EHF = target: T5, EHF (Homo sapiens, UniProt Q9NZC4 1-300); conditions: protein: recombinant; tags: N-terminal GST; dsDNA, one strand shown
# T5 sequence: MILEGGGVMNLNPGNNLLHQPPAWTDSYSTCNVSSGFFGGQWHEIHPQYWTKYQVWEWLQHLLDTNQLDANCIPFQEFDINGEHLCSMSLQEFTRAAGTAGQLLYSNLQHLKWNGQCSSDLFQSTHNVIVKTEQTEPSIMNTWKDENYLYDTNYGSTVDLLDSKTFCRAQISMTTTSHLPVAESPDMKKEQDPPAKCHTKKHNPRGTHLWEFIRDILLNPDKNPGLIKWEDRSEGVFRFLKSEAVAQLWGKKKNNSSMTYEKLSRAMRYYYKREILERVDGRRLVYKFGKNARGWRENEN
# In short: as §1
# SPI1 = SPI1 (Homo sapiens, UniProt P17947 1-270); conditions: protein: recombinant; tags: N-terminal GST; dsDNA, one strand shown
# In short: as §1
# SPIB = SPIB (Homo sapiens, UniProt Q01892 1-262); conditions: protein: recombinant; tags: N-terminal GST; dsDNA, one strand shown
# Sequence of SPIB (Q01892 whole entry): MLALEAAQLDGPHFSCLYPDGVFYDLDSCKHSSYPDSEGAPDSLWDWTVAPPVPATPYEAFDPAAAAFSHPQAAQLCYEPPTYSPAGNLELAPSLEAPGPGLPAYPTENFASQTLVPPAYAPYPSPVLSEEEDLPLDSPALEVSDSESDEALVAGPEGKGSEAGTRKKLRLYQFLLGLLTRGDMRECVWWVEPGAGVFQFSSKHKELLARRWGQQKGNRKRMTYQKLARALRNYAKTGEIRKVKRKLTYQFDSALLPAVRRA
# In short: as §1
# ELK3 = target: T6, ELK3 (Homo sapiens, UniProt P41970 1-407); conditions: protein: recombinant; tags: N-terminal GST; dsDNA, one strand shown
# T6 sequence: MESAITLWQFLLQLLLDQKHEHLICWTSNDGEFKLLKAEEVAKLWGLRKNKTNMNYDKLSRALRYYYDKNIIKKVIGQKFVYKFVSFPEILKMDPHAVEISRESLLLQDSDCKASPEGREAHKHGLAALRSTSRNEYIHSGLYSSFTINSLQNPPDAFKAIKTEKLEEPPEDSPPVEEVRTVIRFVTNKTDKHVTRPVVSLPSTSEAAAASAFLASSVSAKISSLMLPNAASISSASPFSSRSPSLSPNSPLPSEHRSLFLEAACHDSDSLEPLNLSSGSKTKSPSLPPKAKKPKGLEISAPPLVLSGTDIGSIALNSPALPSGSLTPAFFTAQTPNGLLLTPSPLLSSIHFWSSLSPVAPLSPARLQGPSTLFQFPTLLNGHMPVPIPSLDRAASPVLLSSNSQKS
# In short: as §1
# FEV = target: T7, FEV (Homo sapiens, UniProt Q99581 1-238); conditions: protein: recombinant; tags: N-terminal GST; dsDNA, one strand shown
# T7 sequence: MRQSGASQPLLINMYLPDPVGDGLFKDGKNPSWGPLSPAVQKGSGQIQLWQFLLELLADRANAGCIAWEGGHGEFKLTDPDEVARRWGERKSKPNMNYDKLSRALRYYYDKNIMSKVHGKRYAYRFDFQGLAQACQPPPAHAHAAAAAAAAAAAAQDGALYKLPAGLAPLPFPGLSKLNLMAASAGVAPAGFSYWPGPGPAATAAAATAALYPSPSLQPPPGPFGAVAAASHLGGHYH
# In short: as §1
# ETV5 = ETV5 (Homo sapiens, UniProt P41161 1-510); conditions: protein: recombinant; tags: N-terminal GST; dsDNA, one strand shown
# Sequence of ETV5 (P41161 whole entry): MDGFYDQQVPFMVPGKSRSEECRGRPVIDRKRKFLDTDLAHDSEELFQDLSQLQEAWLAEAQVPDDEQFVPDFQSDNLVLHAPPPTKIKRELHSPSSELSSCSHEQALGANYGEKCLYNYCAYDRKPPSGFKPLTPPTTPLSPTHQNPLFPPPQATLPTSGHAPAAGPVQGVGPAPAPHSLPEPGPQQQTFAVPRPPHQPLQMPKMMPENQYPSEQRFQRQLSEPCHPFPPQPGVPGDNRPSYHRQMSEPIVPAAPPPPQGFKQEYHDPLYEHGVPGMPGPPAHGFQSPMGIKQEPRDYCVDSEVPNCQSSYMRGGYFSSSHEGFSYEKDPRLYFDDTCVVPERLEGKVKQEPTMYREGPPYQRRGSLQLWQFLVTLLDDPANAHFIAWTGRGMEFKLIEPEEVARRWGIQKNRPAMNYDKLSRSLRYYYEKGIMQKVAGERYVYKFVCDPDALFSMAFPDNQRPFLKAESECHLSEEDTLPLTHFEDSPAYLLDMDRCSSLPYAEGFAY
# In short: as §1
# HSF1 = HSF1 (Homo sapiens, UniProt Q00613 1-529); conditions: protein: recombinant; tags: N-terminal GST; chain copies: 3; dsDNA, one strand shown
# Sequence of HSF1 (Q00613 whole entry): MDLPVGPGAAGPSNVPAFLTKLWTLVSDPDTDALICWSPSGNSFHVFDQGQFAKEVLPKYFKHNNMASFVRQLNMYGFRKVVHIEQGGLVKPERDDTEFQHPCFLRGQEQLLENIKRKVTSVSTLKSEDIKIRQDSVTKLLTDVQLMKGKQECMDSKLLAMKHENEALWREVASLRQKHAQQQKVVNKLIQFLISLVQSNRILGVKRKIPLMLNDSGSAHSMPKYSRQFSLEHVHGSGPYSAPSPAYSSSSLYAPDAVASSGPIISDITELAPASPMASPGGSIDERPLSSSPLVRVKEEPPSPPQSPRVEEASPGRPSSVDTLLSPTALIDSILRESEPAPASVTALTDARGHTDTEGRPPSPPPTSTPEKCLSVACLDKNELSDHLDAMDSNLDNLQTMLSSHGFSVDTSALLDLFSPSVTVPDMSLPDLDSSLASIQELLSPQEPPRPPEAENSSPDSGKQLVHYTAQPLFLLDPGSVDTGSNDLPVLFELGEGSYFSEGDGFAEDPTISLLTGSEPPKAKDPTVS
# In short: as §1
# SPIC = target: T8, SPIC (Homo sapiens, UniProt Q8N5J4 1-248); conditions: protein: recombinant; tags: N-terminal GST; dsDNA, one strand shown
# T8 sequence: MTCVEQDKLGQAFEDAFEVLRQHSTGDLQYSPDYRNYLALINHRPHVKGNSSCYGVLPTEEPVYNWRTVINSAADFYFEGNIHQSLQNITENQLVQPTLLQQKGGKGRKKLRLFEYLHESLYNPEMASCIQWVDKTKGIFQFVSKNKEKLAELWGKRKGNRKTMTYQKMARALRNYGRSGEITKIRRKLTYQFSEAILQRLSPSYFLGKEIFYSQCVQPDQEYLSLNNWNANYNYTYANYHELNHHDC
# In short: as §1
# ELF4 = ELF4 (Homo sapiens, UniProt Q99607 1-663); conditions: protein: recombinant; tags: N-terminal GST; dsDNA, one strand shown
# Sequence of ELF4 (Q99607 whole entry): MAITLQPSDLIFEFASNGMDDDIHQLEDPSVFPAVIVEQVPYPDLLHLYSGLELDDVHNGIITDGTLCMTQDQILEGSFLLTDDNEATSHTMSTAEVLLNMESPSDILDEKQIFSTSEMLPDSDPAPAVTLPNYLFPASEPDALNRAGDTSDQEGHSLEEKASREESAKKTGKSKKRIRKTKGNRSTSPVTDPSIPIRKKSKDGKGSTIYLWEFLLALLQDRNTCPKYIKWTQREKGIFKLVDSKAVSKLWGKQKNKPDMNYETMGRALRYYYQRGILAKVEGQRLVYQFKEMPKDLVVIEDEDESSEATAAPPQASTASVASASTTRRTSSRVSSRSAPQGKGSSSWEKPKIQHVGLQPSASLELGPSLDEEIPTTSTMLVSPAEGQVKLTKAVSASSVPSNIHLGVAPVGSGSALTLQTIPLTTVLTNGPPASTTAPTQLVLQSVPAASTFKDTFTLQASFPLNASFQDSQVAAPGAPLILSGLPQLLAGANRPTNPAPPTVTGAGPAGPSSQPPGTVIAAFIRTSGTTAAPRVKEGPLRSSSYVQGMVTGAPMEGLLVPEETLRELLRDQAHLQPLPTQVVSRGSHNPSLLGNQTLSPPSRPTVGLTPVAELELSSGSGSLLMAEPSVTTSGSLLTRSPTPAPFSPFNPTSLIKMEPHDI
# In short: as §1
# ELK4 = target: T9, ELK4 (Homo sapiens, UniProt P28324-2 1-405); conditions: protein: recombinant; tags: N-terminal GST; dsDNA, one strand shown
# T9 sequence: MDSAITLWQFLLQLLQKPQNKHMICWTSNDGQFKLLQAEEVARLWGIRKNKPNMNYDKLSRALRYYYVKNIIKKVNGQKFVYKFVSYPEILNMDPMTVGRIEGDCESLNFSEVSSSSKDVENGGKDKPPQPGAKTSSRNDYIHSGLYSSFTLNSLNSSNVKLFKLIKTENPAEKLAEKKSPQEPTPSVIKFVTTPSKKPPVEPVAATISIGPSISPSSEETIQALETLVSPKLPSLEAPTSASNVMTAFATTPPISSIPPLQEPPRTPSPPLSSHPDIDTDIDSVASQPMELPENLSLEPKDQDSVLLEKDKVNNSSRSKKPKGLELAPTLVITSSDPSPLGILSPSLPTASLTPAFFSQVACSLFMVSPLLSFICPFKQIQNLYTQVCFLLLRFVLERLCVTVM
# In short: as §1
# ETV2 = target: T10, ETV2 (Homo sapiens, UniProt O00321 1-342); conditions: protein: recombinant; tags: N-terminal GST; dsDNA, one strand shown
# T10 sequence: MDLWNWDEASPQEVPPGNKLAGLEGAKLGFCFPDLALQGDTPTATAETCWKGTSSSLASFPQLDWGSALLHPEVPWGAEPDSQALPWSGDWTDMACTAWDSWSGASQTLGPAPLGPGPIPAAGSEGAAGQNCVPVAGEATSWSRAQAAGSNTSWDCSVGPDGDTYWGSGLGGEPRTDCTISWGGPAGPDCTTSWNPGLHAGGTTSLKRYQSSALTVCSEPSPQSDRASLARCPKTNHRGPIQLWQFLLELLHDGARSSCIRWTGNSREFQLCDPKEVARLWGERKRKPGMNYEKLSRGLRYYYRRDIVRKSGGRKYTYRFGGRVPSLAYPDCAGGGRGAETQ
# In short: as §1
# ELF3 = target: T11, ELF3 (Homo sapiens, UniProt P78545 1-371); conditions: protein: recombinant; tags: N-terminal GST; dsDNA, one strand shown
# T11 sequence: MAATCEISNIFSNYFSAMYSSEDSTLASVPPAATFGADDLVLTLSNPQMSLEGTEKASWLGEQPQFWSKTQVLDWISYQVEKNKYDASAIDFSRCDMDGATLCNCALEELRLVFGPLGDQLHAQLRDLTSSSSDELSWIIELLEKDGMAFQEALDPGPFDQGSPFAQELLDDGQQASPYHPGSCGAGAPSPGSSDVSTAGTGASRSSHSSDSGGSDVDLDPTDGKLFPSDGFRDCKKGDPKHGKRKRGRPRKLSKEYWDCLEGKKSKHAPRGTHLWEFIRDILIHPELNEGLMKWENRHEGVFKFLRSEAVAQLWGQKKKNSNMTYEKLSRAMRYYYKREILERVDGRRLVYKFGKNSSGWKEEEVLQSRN
# In short: as §1
# CRX = CRX (Homo sapiens, UniProt O43186 1-299); conditions: protein: recombinant; tags: N-terminal GST; dsDNA, one strand shown
# Sequence of CRX (O43186 whole entry): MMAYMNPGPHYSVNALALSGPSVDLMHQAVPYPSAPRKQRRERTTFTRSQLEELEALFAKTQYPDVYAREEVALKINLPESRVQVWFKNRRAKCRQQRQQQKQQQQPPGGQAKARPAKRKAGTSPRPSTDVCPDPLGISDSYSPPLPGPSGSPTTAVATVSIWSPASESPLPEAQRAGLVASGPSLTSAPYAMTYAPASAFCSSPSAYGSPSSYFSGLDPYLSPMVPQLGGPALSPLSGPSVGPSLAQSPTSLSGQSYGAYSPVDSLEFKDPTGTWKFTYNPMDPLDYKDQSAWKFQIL
# In short: as §1
# ETV1 = ETV1 (Homo sapiens, UniProt P50549 1-477); conditions: protein: recombinant; tags: N-terminal GST; dsDNA, one strand shown
# Sequence of ETV1 (P50549 whole entry): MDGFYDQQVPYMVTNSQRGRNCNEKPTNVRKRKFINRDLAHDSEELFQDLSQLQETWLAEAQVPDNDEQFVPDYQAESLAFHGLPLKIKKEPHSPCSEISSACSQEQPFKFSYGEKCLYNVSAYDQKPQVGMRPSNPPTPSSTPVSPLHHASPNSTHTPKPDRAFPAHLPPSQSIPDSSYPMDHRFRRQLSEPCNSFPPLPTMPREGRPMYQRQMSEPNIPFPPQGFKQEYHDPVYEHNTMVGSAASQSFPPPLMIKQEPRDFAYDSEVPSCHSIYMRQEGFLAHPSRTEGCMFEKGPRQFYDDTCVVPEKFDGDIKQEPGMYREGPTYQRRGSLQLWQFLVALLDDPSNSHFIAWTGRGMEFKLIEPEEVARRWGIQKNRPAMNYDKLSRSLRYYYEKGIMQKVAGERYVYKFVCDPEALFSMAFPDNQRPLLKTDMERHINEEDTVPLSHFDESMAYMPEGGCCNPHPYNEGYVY
# In short: as §1
sequence,measurement,setting,value
TCTTTA,binding signal,FLI1,"1.22 fold enrichment (6-mer frequency, TF over GST control)"
same,binding signal,ELK1,"1.25 fold enrichment (6-mer frequency, TF over GST control)"
same,binding signal,GABPA,"1.33 fold enrichment (6-mer frequency, TF over GST control)"
same,binding signal,ERG,"1.29 fold enrichment (6-mer frequency, TF over GST control)"
same,binding signal,ELF1,"1.31 fold enrichment (6-mer frequency, TF over GST control)"
same,binding signal,EHF,"1.25 fold enrichment (6-mer frequency, TF over GST control)"
same,binding signal,SPI1,"1.32 fold enrichment (6-mer frequency, TF over GST control)"
same,binding signal,SPIB,"1.21 fold enrichment (6-mer frequency, TF over GST control)"
same,binding signal,ELK3,"1.27 fold enrichment (6-mer frequency, TF over GST control)"
same,binding signal,FEV,"1.22 fold enrichment (6-mer frequency, TF over GST control)"
same,binding signal,ETV5,"1.16 fold enrichment (6-mer frequency, TF over GST control)"
same,binding signal,HSF1,"1.5 fold enrichment (6-mer frequency, TF over GST control)"
same,binding signal,SPIC,"1.22 fold enrichment (6-mer frequency, TF over GST control)"
same,binding signal,ELF4,"1.21 fold enrichment (6-mer frequency, TF over GST control)"
same,binding signal,ELK4,"1.3 fold enrichment (6-mer frequency, TF over GST control)"
same,binding signal,ETV2,"1.31 fold enrichment (6-mer frequency, TF over GST control)"
same,binding signal,ELF3,"1.36 fold enrichment (6-mer frequency, TF over GST control)"
same,binding signal,CRX,"1.93 fold enrichment (6-mer frequency, TF over GST control)"
same,binding signal,ETV1,"1.25 fold enrichment (6-mer frequency, TF over GST control)"
